Data from PubChem BioAssay AID1345083 (National Center for Advancing Translational Sciences (NCATS), 2018).
Out of some 94,000 compounds screened, about 6,200 (6.6%) were called active. About 31% were inconclusive and are not listed. Calls follow the shape of the dose curve; as a rule, active = well fitted inhibition curve with a large enough effect; inconclusive = small, poorly fitted or top-dose-only effect; inactive = flat fitted curve, though single readings scatter. Only a selection was taken, and actives are over-represented in it overall.

Test: Cytotoxic Profiling in HEK 293 Cell Line of Diverse Libraries Using Quantitative High-Throughput Screening; also: nearly all actives have a fitted effect of over 60% in size
Conditions: HEK 293 viability, ATP luminescence (CellTiter-Glo), 48-72 h; series mostly up to 115 µM; activity change, negative = cytotoxicity: at the top concentration
Method in brief: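 ATP-coupled CellTiter-Glo luminescence served as viability read-out, recorded 10 min after reagent addition at room temperature. HEK 293 cells, 250 cells/well, had been incubated with pintool-transferred compound for 48 or 72 hr at 37 degree Celsius.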
% is scaled to controls: 0 for no effect and ±100 for the full control effect; potency is read from the fitted curve at half-maximal effect.

| Compound | activity change, negative = cytotoxicity | outcome | Potency |
| --- | --- | --- | --- |
| O=C(NC1CCCCC1)N1CCCCCC1c1nc(-c2cccnc2)no1 (stereo not given) | -16.5% (inactive) |  |  |
| COc1ccc(C(=O)Nc2cccc(-c3nnc4n3CCCC4)c2)cc1 | -14.6% (inactive) |  |  |
| COc1ccc(-c2ccc(C(=O)N3CCN(C(=O)c4ccccc4OC)CC3)cc2)nn1 | 0.833% (inactive) |  |  |
| COc1ccc(CN2C[C@H]3CN(Cc4ccc(NC(C)=O)cc4)CCN3C2=O)cc1 |  |  | 89.1 µM (active) |
| CCNC(=O)c1noc(-c2ccc[nH]c2=O)n1 | 10.7% (inactive) |  |  |
| Cn1cc(CN2CCOC[C@H]2c2ncc(-c3cccc(F)c3)[nH]2)c2ccccc21 |  |  | 35.5 µM (active) |
| Cc1cnc(-c2cccnc2)n1C1CCN(S(=O)(=O)c2cccc(F)c2)CC1 | -7.54% (inactive) |  |  |
| Cc1noc(-c2ccccc2OC2CCN(C(=O)c3cnccc3C)C2)n1 (stereo not given) |  | inactive |  |
| O=C(C1CC1)N1CCC2(CC1)C(=O)NCN2Cc1ccc(Cl)cc1 | -22.5% (inactive) |  |  |
| COc1ccc(Nc2ccnc(N3CCC(C(=O)N4CCN(C(C)=O)CC4)CC3)n2)cc1 | 4.42% (inactive) |  |  |
| O=C(NC1CC1)c1ccc(CC2CCN(C(=O)c3ccccn3)CC2)cc1 | -25.9% (inactive) |  |  |
| COC(=O)CCNC(=O)C1c2ccccc2C(=O)N(CC(C)C)C12CCCC2 (stereo not given) | -8.33% (inactive) |  |  |
| O=C(NCc1ccc(F)c(F)c1)c1ccc2nnc(-c3cccnc3)n2c1 | -3.74% (inactive) |  |  |
| COC(=O)N1CCN(C(=O)c2cccc(-c3ccccc3OC)c2)CC1 |  |  | 63.1 µM (active) |
| Cc1cc(C(=O)N2CCC(N3C(=O)C(OCC4CC4)C34CCOCC4)CC2)nn1C (stereo not given) | -6.69% (inactive) |  |  |
| CCOc1ccc2c(n1)CCN(C(=O)C(C)C)C2 | -20.1% (inactive) |  |  |
| CC(=O)N1CCc2ccc(C(=O)N3CCCCCC3)cc21 | -7.22% (inactive) |  |  |
| O=C(NCc1ccc(Cl)nc1)c1cn2c(n1)CN([S+](=O)([O-])c1cccc(C(F)(F)F)c1)CC2 | -16.9% (inactive) |  |  |
| O=C(c1ccc(F)cc1)N1CCC(N2CC3CC(C2)[C@H]2CCCC(=O)N2C3)CC1 (stereo not given in full) | 5.13% (inactive) |  |  |
| Cc1nc(C)c(C(=O)N2CCC(Oc3ccccc3-c3nc(-c4ccccc4)no3)C2)s1 (stereo not given) |  |  | 28.2 µM (active) |
| O=C1CC(c2ccccc2)N(Cc2ccncc2)CCCN(C(=O)COc2ccccc2)CCN1 (stereo not given) |  | inactive |  |
| CCc1cccc(NC(=O)C2(C)CCCCC(=O)N2)c1 (stereo not given) | -14% (inactive) |  |  |
| CCOCCOC1CCN(C(=O)Nc2cccc(F)c2)CC1 | -1.97% (inactive) |  |  |
| COc1ccccc1Nc1ccnc(N2CCN(C(=O)c3ccc(C(F)(F)F)cc3)CC2)n1 |  |  | 39.8 µM (active) |

| Compound | activity change, negative = cytotoxicity | outcome | Potency |
| --- | --- | --- | --- |
| Cc1onc(-c2cnn(C)c2NCc2ccc(C#N)cc2)c1C(=O)N1CCN(C)CC1 | -6.43% [at 172 µM] (inactive) |  |  |
| O=C1NCCCCCCN(S(=O)(=O)c2cccs2)[C@H]2CCCC[C@@H]12 | -15% (inactive) |  |  |
| COc1ccc(C2Cn3nnc(-c4noc(-c5ccc(OC)cc5C)n4)c3CO2)cc1 (stereo not given) | -11.1% (inactive) |  |  |
| Cc1ccc2c(n1)N(C)[C@H](CO)CCN(Cc1ccccc1C)C2 |  |  | 89.1 µM (active) |
| CCOc1ccc2c(n1)CCN(C(=O)c1nccn1C)C2 | -2.75% (inactive) |  |  |
| CNC(=O)[C@@H]1CN(C(=O)c2cnc(C)cn2)C[C@H]1COC | -3.77% (inactive) |  |  |
| COCCOCc1nc(C2CCCCN2C(=O)Nc2ccc(F)cc2F)no1 (stereo not given) | 0.297% (inactive) |  |  |
| Cc1ccc(S(=O)(=O)N[C@@H]2CCOC[C@H]2OCC(=O)O)cc1 | 0.393% (inactive) |  |  |
| COc1cccc(CC(=O)N[C@@H]2C[C@H](Cn3cc(C4CC4)nn3)[C@@H](O)[C@H]2O)c1 |  | inactive [at 172 µM] |  |
| Cc1ccc(S(=O)(=O)N(C)CC2CCOCC2)cc1F | -30.7% (inactive) |  |  |
| COc1ccc(-c2cc(N3CCN(C(=O)c4ccncc4)CC3)n[nH]2)cc1 | -19.5% (inactive) |  |  |
| O=C(Nc1cccc(F)c1)N1CCCC(CN2CCOCC2)CC1 (stereo not given) | -4.63% (inactive) |  |  |
| CC(=O)N1CCC(c2nnc3n2C(C(=O)NCCCc2ccccc2)CC3)CC1 (stereo not given) | -5.15% (inactive) |  |  |
| CC(=O)N1CCC(N2CCC[C@H]2c2nc(-c3ccc(-c4cncnc4)nc3)no2)CC1 | -10.2% [at 172 µM] (inactive) |  |  |
| O=C(NCCc1ccccc1)c1ccc2oc(-c3cccnc3)nc2c1 |  | inactive |  |
| CN(Cc1cccnc1)C(=O)CCC[C@@H]1[C@H]2CCCN3CCC[C@@H](CN1C(=O)c1cccnc1)[C@@H]23 | -1.49% (inactive) |  |  |
| CCC1CN(C(=O)c2ccc(C#CC(C)(C)O)o2)CCN1C(C)C (stereo not given) | -18.1% (inactive) |  |  |
| O=C(NCc1ccccn1)C1CCN(C(=O)c2ccc(-c3cccs3)cc2)CC1 | -23.9% (inactive) |  |  |
| Cn1cc(-c2ccsc2)c2nc(CN3CCNC(=O)C3)cn2c1=O | -1.38% [at 172 µM] (inactive) |  |  |
| COc1cc(C)c(CN2CCN3C(=O)CNC(=O)C3C2)cc1C(C)C (stereo not given) | -23.9% (inactive) |  |  |
| COC(=O)COc1cccn2c(=O)c(-c3cc(C)n(-c4ccc(C)cc4C)n3)c(C)nc12 | -13.2% (inactive) |  |  |
| COCCn1c(C)cc(C(=O)N2CCCC(c3[nH]ccc3C(N)=O)C2)c1C (stereo not given) | -7.44% (inactive) |  |  |
| CC1CCC2(CC1)NC(=O)N(CC(=O)NCc1ccco1)C2=O (stereo not given) | 4.68% (inactive) |  |  |
| COc1ccc(CN2CCc3ncc(C(=O)Nc4ccccc4C)n3CC2)cn1 |  | inactive [at 172 µM] |  |

| Compound | activity change, negative = cytotoxicity | outcome | Potency |
| --- | --- | --- | --- |
| CN(C)C(=O)N1CCCC(C(=O)N2CCC(N3Cc4cccn4C3=O)CC2)C1 (stereo not given) | -6.08% (inactive) |  |  |
| COC[C@@H]1CN(C(=O)Cn2cc(C)cn2)C[C@H]1c1ccccn1 | -6.73% (inactive) |  |  |
| CN1CCC(N2CCC[C@H]2c2nc(-c3ccc(OC4CCCCC4)nc3)no2)CC1 |  |  | 28.2 µM (active) |
| Cc1nnc([C@H]2CCN(Cc3ccc(F)cc3)C2)o1 |  | inactive |  |
| Cc1ccc(-c2cccc(CN3CCCC(NC(=O)c4ccc(Cl)cc4)C3)c2)cc1Cl (stereo not given) | 1.69% (inactive) |  |  |
| O=C(N[C@@H]1CN(c2ncccn2)C[C@H]1CO)c1ccco1 | -4.45% (inactive) |  |  |
| O=C(c1ccccc1)N1CCOc2ccc(CN3CCc4ccccc4C3)cc2C1 |  |  | 44.7 µM (active) |
| COc1cccc(CC(=O)NCCc2noc(-c3cccnc3)n2)c1 | -3.51% (inactive) |  |  |
| Cc1ccc2[nH]c(CCCn3cc(-c4nccn4C)nn3)nc2c1C | -2.12% (inactive) |  |  |
| O=C1Nc2cnccc2C2(CCN(C(=O)c3ccccc3F)C2)O1 (stereo not given) | -11.1% [at 172 µM] (inactive) |  |  |
| COCCN1CCC2(CCC1=O)CCN(C(=O)c1sc(C)nc1C)CC2 | 0.502% (inactive) |  |  |
| Cn1cc(C#N)cc1-c1nc(COc2ccccc2)nn1CC(F)(F)F | -25% (inactive) |  |  |
| O=C(c1ccc(F)cc1)N1CCN(C(=O)c2nc3cccnc3n(C3CCCC3)c2=O)CC1 |  | inactive |  |
| CN1c2cc(C(=O)Nc3ccc(Cl)cc3)ccc2C(=O)N2CCCCCC21 (stereo not given) |  |  | 35.5 µM (active) |
| Cc1nc(CCNC(=O)C2CCCN(c3nc(-c4ccccc4)nc4c3CCC4)C2)n[nH]1 (stereo not given) | -3.49% (inactive) |  |  |
| O=C(Cc1ccc(F)cc1)N1CCOCC2(CN(Cc3ccccc3)C2)C1 |  |  | 39.8 µM (active) |
| CCOc1ccc(CN2CCN(CC(N)=O)CC2CCO)cc1 (stereo not given) | -4.27% (inactive) |  |  |
| COc1ccc(CNC(=O)c2cc3n(n2)CC(c2ccc4c(c2)OCO4)OC3)c(OC)c1 (stereo not given) |  |  | 35.5 µM (active) |
| O=C(CC1Cc2ccccc2C1)N1CCN(CCO)CC(O)C1 (stereo not given) | -1.63% (inactive) |  |  |
| O=C(CC1CCCCC1)Nc1ccc(-c2nnc3n2CCCC3)cc1 |  | inactive |  |
| CCc1cccc(NC(=O)Cn2c(=O)c(-c3noc(CC)n3)c3n(c2=O)CCCC3)c1 | 1.18% (inactive) |  |  |
| CC(=O)N1CCC([C@@H]2CN(Cc3cc(F)c(F)cc3F)C[C@H]2CO)CC1 | -4.04% (inactive) |  |  |
| O=C(CCC1CCN(S(=O)(=O)c2ccccc2)CC1)NCc1ccccn1 |  | inactive |  |
| COc1ccc(CC(=O)NC2CCN(Cc3ccc(-c4ccccc4OC)cc3)C2)cc1 (stereo not given) |  |  | 39.8 µM (active) |

| Compound | activity change, negative = cytotoxicity | outcome | Potency |
| --- | --- | --- | --- |
| CCN1c2cc(C(=O)Nc3ccc(F)c(Cl)c3)ccc2C(=O)N2CCCCC21 (stereo not given) |  |  | 39.8 µM (active) |
| COc1ccccc1N1CCCc2ncc(C(=O)N3CCCC[C@@H]3c3ccccc3)cc21 |  |  | 89.1 µM (active) |
| CNC(=O)[C@@H](Cc1ccccc1)N1CCC[C@H]1C(=O)N1CCC1 | -10.8% [at 172 µM] (inactive) |  |  |
| O=C1NCCCCCCN(Cc2ccncc2)[C@@H]2CN(C(=O)NCCc3ccccc3)CC[C@@H]12 | -3% (inactive) |  |  |
| CC1=Nc2cc(C(=O)NCc3ccc(C)cc3)ccc2Sc2ccc(Cl)cc21 |  |  | 31.6 µM (active) |
| Cc1cccc(N2Cc3c(NCCCOC(C)C)ncnc3N(C)CC2=O)c1 | -4.64% (inactive) |  |  |
| Cn1ccc(C(=O)N2C[C@H]3CN(C4CCOCC4)C[C@@]3(C(=O)O)C2)n1 | -0.816% (inactive) |  |  |
| O=C1CCN(C(=O)C2CCN(C(=O)CCCc3ccccc3)CC2)CCCCCCN1 | -9.4% (inactive) |  |  |
| CC(C)c1nc(CCNC(=O)[C@H]2CNC[C@@H](C(=O)N3CCCC3)C2)cs1 | -4.75% (inactive) |  |  |
| COc1ccc(-c2[nH]nc3ncc(-c4cn[nH]c4)nc23)cc1F | -65.2% [at 172 µM] (inactive) |  |  |
| CC1=C[C@@H](CNCC(C)C)[C@H](C(C)C)C[C@H]1Cc1nc2c(C)cccc2[nH]1 |  |  | 39.8 µM (active) |
| O=S(=O)(Cc1cccc(F)c1)N1CCC(C2CCNC2)CC1 (stereo not given) | -18.2% (inactive) |  |  |
| Cc1nn2c(c1-c1ccnn1C(C)C)N(CC1CCOCC1)CCC2 |  |  | 44.7 µM (active) |
| O=C(Cc1cccnc1)NC1CC(=O)N(Cc2cccc3ccccc23)C1 (stereo not given) | -12.1% (inactive) |  |  |
| CCNC(=O)O[C@@H]1CO[C@H]2[C@@H]1OC[C@@H]2NC(=O)c1cccc(C(=O)OC)c1 | -4.88% [at 172 µM] (inactive) |  |  |
| O=C(NCCCn1cccn1)C1CCCCc2nnc(-c3ccccc3)n21 (stereo not given) | -10.7% (inactive) |  |  |
| COc1ccccc1NC(=O)N1CCC2(CCNC(=O)CC2)CC1 |  | inactive |  |
| COCCNC(=O)C1CCCN(Cc2cccc(-c3cccs3)c2)C1 (stereo not given) | -13.6% (inactive) |  |  |
| COc1ccc(-c2cc(C[C@H]3CNCC[C@H]3CC(=O)NCCN(C)C)no2)cc1 | 0.101% [at 172 µM] (inactive) |  |  |
| Cc1noc2c(NC3CCCCC3)cc(-c3ccsc3)nc12 |  |  | 89.1 µM (active) |
| Cc1cc2nc3n(c(=O)c2n1CC(=O)Nc1ccc(Br)cc1)CCCC3 | -11.8% (inactive) |  |  |
| NC(=O)c1cccnc1OC1CCNCC1 | 5.73% (inactive) |  |  |
| Cn1cccc1C(=O)N[C@H]1C[C@@H](C(=O)O)N(C(=O)CSCC(=O)N2C[C@@H](NC(=O)c3cccn3C)C[C@H]2C(=O)O)C1 |  | inactive |  |
